# From PubChem BioAssay
# EWS-Fli block: EWS/Fli-driven NR0B1 reporter inhibitors, primary screen, A673 cells, NR0B1 luciferase, luminescence, MLPCN library. viability-normalised. inhibition, % at 12.6 µM. actives 0.67% (n = 350,000). AID 651661, 2012;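 active means mean inhibition of at least 50% after viability correction, with every replicate also passing that limit; inconclusive means mean reaches 50% but only one of two replicates passes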;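 further: firefly luciferase signal divided by Alamar Blue viability fluorescence both relative to DMSO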
# TROY signal inh: inhibitors of TROY-driven NF-kB signaling, primary screen, Q293 LMP1-TROYcd cells, NF-kB luciferase, uHTS; Q293 LMP1-TROYcd NF-kB luciferase reporter, 4 h; inhibition, % at 10 µM; actives 0.98% (n = 360,000); AID 1347056, 2019;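 active means compounds whose plate-normalised and pattern-corrected inhibition of the luciferase reporter signal at the single screening dose is 50% or more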
# LGR2 inh: inhibitors of bursicon-induced LGR2 CRE-luciferase signal, primary screen, cell-based, HEK293, CRE-luciferase reporter, bursicon stimulation; Drosophila bursicon receptor LGR2 (rickets); inhibition, % at 9.99 µM; actives 0.35% (n = 380,000); bursicon-stimulated, 4 h;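 active means drop in luminescence signal, shown as inhibition above about 50% in the replicate tests, limit read from the data, passing the limit was not always enough; inconclusive means probably only some replicates passing the limit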;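 further: agonist challenge used bursicon conditioned medium at about half maximal strength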
# PAX8 reporter: inhibitors of PAX8-driven TPO luciferase reporter, primary screen, RMG-I cells, single concentration | SteadyGlo, 24 h | inhibition, % at 12.6 µM | actives 1.2% (n = 360,000);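 active means mean replicate inhibition at least 60% with every replicate also reaching 60%; inconclusive means only one of the two criteria is met; inactive means mean below 60% and not all replicates reaching 60%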;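 further: luciferase light reporting Pax8 driven TPO promoter activity; plate controls were median of neutral control wells for no effect and mitoxantrone controls for full effect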
# TWEAK Fn14 block: inhibitors of TWEAK-Fn14 signaling, primary screen, luciferase reporter cells, uHTS. TWEAK-stimulated Fn14 reporter cells, luciferase luminescence, 8 h. inhibition, % at 10 µM. actives 2% (n = 360,000). AID 1159606, 2016; in the data active means inhibition above about 50%
# LMP1 NFkB inh: EBV LMP1-driven NF-kappaB luciferase reporter inhibitors, primary screen, cell-based, luminescence, single point | inhibition, % at 12.5 µM | LMP1-induced NF-kappaB luciferase reporter cells | actives 0.69% (n = 350,000) | AID 504558, 2011; in the data active means inhibition above about 41%; inconclusive means no clear call, values can overlap the other calls;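 further: 0% = neutral control wells and 100% = reference inhibitor control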
# Numbers without * were called inactive; ? = inconclusive; · = no result shown. This is a sample that favours compounds with a hit; in the whole collection about 3.2% have one here.
SMILES,EWS-Fli block,TROY signal inh,LGR2 inh,PAX8 reporter,TWEAK Fn14 block,LMP1 NFkB inh
Cc1c(C(C)(C)C)s/c(=N/S(=O)(=O)c2ccccc2)n1C,-6,11,·,15,3,-3
CC(=O)N1[C@@H](CO)[C@H](c2ccccc2)[C@@H]1CN(C(=O)c1ccc(F)cc1)C(C)C,0,·,11,3,·,·
COc1cccc(NC(=O)N2CCc3nc(Nc4ccc(C(C)C)cc4)ncc3C2)c1,-25,71*,·,11,75*,·
COc1ccc(C(=O)/C=C/c2ccccc2)c(OC)c1,-82,-27,0,·,59*,-9
Cc1noc(C)c1S(=O)(=O)N(C)C[C@H]1Oc2ccc(NC(=O)Nc3ccc(C(F)(F)F)cc3)cc2CC(=O)N([C@@H](C)CO)C[C@H]1C,-1,·,9,27,·,·
O=C(C[C@@H]1CC[C@@H]2[C@H](COC[C@@H](O)CN2S(=O)(=O)c2ccc(F)cc2)O1)N[C@@H]1CCN(Cc2ccccc2)C1,-9,·,4,-15,·,·
CC(C)C(=O)Nc1ccc2c(c1)C(=O)N(C)[C@@H]1CC[C@H](CC(=O)NCc3ccccc3)O[C@@H]1CO2,2,·,-9,7,·,·
O=S(=O)(NCc1ccc(Cl)c(Cl)c1)c1cc(Cl)ccc1N1CC[C@@H](O)C1,-5,·,-9,18,·,·
CC(C)NC(=O)N(C)C[C@@H]1Oc2c(NS(=O)(=O)c3cn(C)cn3)cccc2C(=O)N([C@@H](C)CO)C[C@H]1C,-3,·,-11,·,·,·
CCS(=O)(=O)N1CC2(C1)[C@@H](c1ccccc1)[C@H](CO)N2C(=O)C1CCCC1,1,·,3,18,·,·
N#Cc1ccc(-c2ccc(C3[C@@H]4CN(C(=O)Nc5ccc(C(F)(F)F)cc5)C[C@H]3N4)cc2)cc1 (stereo not given in full),12,·,15,15,·,·
C[C@@H]1CN([C@H](C)CO)C(=O)c2cc(C3=CCCC3)cnc2O[C@@H]1CN(C)C(=O)c1ccc2c(c1)OCO2,-5,·,-13,-9,·,·
C#CCN(C[C@@H]1[C@@H](OC(=O)NCC2CCCCC2)[C@@H](OC(=O)NCC2CCCCC2)CN(C(=O)OC(C)C)N1C(=O)OC(C)C)S(=O)(=O)c1ccc(C)cc1,11,7,-1,72*,-35,-14
COc1ccc(S(=O)(=O)Nc2ccc3c(c2)C(=O)N([C@H](C)CO)C[C@H](C)[C@H](CN(C)Cc2ccc(C(F)(F)F)cc2)OCCCC[C@H](C)O3)cc1,19,·,9,108*,·,·
C[C@@H]1CN([C@H](C)CO)C(=O)c2c(c3ccccc3n2C)-c2ccccc2CO[C@H]1CN(C)S(=O)(=O)c1cccc(F)c1,-2,·,34,93*,·,·
CCc1cc2c(=O)c(-c3cscn3)coc2c(CN(C)C)c1O,·,66*,-12,·,-63,4
CC(C)CN(C(=O)COC(=O)c1ccc([N+](=O)[O-])s1)c1c(N)n(Cc2ccccc2)c(=O)[nH]c1=O,-3,-1,2,-2,1,8
COc1ccc(/C=C/C(=O)c2ccc(C)c([N+](=O)[O-])c2)cc1O,-6,15,-15,-29,10,-2
O=C(Nc1ccc(Cl)cc1)Nc1ccc(N2CCCC2)c(S(=O)(=O)Nc2ccccc2Cl)c1,·,33,42,101*,75*,39
Cc1cc(/C=C2\SC(=S)N(C)C2=O)c(C)n1-c1ccc(O)cc1,75*,82*,64*,7,104*,48*
CCN(CC)c1ccc(/C=c2\sc3nc4ccccc4n3c2=O)c(O)c1,-15,54*,-2,-4,67*,2
O=C(/C=C/c1ccco1)Nc1ccc(Oc2ccc(Cl)cc2)cc1,·,6,·,·,51*,-2
CCC(=O)N1CC(=O)N2[C@H](CO)[C@H](c3ccc(C#Cc4cccc(OC)c4)cc3)[C@H]2C1,-8,·,4,-25,·,·
N=C(N)CCCOc1ccccc1-c1ccccc1,5,7,-12,63*,-25,4
COC(=O)c1ccc2ccccc2n1,·,-25,·,·,2,·
SMILES,EWS-Fli block,TROY signal inh,LGR2 inh,PAX8 reporter,TWEAK Fn14 block,LMP1 NFkB inh
CCN1CCCC1CNC(=O)c1ccccc1Cl (stereo not given),·,-9,6,·,-11,0
CCOC(=O)c1nn(-c2ccc(F)cc2)cc1O,1,-27,-31,-132,37,2
CC(=NNC(=S)N1CCN(c2ccccn2)CC1)c1nccs1,·,13,·,·,104*,74*
CC1=CC2C(C(O)CC3(C)C2CC(C)C32OCOC23COCO3)C2(C)C/C(=C\O)C(=O)C=C12 (stereo not given),40,83*,80*,·,109*,-1
O=C(c1ccc(Cl)cc1)N1CCN(c2ccnc3cc(Cl)ccc23)CC1,10,34,20,32,-1,50*
Cc1ccc2c(c1)CCCN2C(=O)CCc1nc2ccccc2c(=O)[nH]1,65*,6,16,20,9,5
CC=Cc1ccc2n(c1=O)C[C@H]1[C@H](CO)[C@@H](C(=O)NCCC)[C@@H]2N1C(=O)C1CC1 (mixture of isomers),1,·,24,·,·,·
Cc1cc(C)c2nc(SCC(=O)N3CC(=O)Nc4ccccc43)c(C#N)cc2c1,·,28,·,97*,-8,-5
C[C@@H]1CN([C@H](C)CO)C(=O)c2cc(NC(=O)c3ccncc3)ccc2O[C@@H](C)CCCCO[C@H]1CN(C)C(=O)c1ccccc1,3,·,-1,13,·,·
CC(C)c1c(C(=O)N/N=C/c2cccc(OCc3ccccc3)c2)nnn1-c1nonc1N,·,58*,13,-26,43,-11
CN(C)C(=O)c1cccc(-c2ccc([C@@H]3[C@@H](CO)N4C(=O)CN(C(=O)CC5CC5)C[C@@H]34)cc2)c1,·,·,8,·,·,·
CC(=O)Nc1ccc(SCC(=O)c2c(N)n(Cc3ccccc3)c(=O)n(C)c2=O)cc1,-2,4,-3,-4,12,3
O=c1c2c(nc3cc(-c4ccc(F)cc4)[nH]n13)CCCC2,·,56*,?,·,80*,5
O=C(CCc1ccc(F)c(F)c1)NC1CCCN(Cc2ccc(Cl)cc2)C1 (stereo not given),2,-7,1,14,-12,80*
FC(F)(F)c1cc(-c2ccccc2)nc(N2CCCCC2)n1,·,-4,9,·,22,-11
CC1C(=O)CCC1(C(=O)O)c1ccccc1 (stereo not given),·,-3,0,·,98*,6
